# Reference: PubChem BioAssay AID652115 (Broad Institute, 2013)
# Several values for one entry are separate records, joined by “and”; a condition that tells them apart may be missing. Equal entries are not always repeated. In all, about 330,000 compounds went through this assay and about 3,800 (1.2%) were called active. This is one part of a sample in which actives are shown more often than they occur. Values without a mark were called inactive. No stated cut-off is given here; in the data, active means inhibition above about 15%; inconclusive means no clear call, values can overlap the other calls; inactive means below that.
# Molecular target: NAD-dependent protein deacylase sirtuin-5, mitochondrial (Homo sapiens) (UniProt Q9NXA8)
# Sequence (Q9NXA8 whole entry, looked up): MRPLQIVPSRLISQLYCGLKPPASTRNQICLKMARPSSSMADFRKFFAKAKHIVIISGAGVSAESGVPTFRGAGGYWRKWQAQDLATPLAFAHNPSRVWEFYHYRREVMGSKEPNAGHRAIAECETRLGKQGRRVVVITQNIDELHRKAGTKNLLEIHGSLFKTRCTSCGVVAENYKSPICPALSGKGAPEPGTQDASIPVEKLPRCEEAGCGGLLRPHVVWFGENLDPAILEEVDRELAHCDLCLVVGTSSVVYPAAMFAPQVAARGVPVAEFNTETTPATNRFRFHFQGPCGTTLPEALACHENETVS
# Assay: blockers of sirtuin-5 deacylase activity – biochemical, fluorescence imaging, single point, set 5, primary screen (AID 652115)
# Settings: Purified SirT5, succinyl-peptide AMC, trypsin-coupled fluorescence; at 15 µM; active compounds read high
row,SMILES,inhibition
1,CCCNC(=O)N1[C@@H](C#N)[C@H](c2ccc(-c3ccc(C(=O)N(C)C)cc3)cc2)[C@@H]1CO,4.75%
2,COc1cnc(SCc2ccc(Cl)c(Cl)c2)nc1Cl,-1.51%
3,C/C(=N\Nc1nncc2ccccc12)c1ccc(Cl)c([N+](=O)[O-])c1,2.12%
4,CN(C)C(=O)c1cccc(-c2ccc3n(c2=O)C[C@H]2N[C@@H]3[C@@H](C(=O)NC3CCC3)[C@@H]2CO)c1,-48.3%
5,COc1ccc2c3c(n(C)c2c1)[C@@H](CO)N(CC1CC1)CC31CN(C(=O)c2cccc(F)c2)C1,1.38%
6,Cc1ccc(S(=O)(=O)N[C@@H]2CC[C@H](CCn3cc(-c4cccc(F)c4)nn3)O[C@@H]2CO)cc1,-2.4%
7,O=C(NCC[C@@H]1CC[C@@H](NS(=O)(=O)c2cccc(F)c2)[C@H](CO)O1)C1CC1,-0.786%
8,CN(C)c1ccc2c(c1)[C@H]1C[C@H](CC(=O)NCc3ccc(Cl)cc3)O[C@H](CO)[C@H]1O2,15.9% (active)
9,CCOC1=C2[C@@H](CN(S(=O)(=O)c3ccc(C)cc3)[C@H]2c2ccccc2F)[C@H]2C(=O)N(Cc3ccccc3)C(=O)[C@H]2C1,10.7%
10,COCC(=O)Nc1ccc2c(c1)C(=O)N(C)[C@@H]1CC[C@@H](CC(=O)NCC(F)(F)F)O[C@H]1CO2,0.833%
11,CCS(=O)(=O)Nc1ccc2c(c1)C(=O)N(C)[C@H]1CC[C@@H](CC(=O)Nc3ccccc3)O[C@H]1CO2,2.87%
12,CO[C@@H]1CN(C)C(=O)c2cc(NC(=O)CC(F)(F)F)ccc2OC[C@H](C)N(S(=O)(=O)c2cn(C)cn2)C[C@H]1C,1.11%
13,CCCNC(=O)C[C@@H]1CC[C@H]2[C@H](COc3ccc(NC(=O)CCC)cc3C(=O)N2C)O1,-0.672%
14,N#C[C@@H]1[C@@H](c2ccccc2C2=CCCC2)[C@H](CO)N1C(=O)NC1CCCC1,1.76%
15,CNC(=O)c1ccc2nc(NC(C)=O)sc2c1,17.4% (active)
16,Cc1ccccc1S(=O)(=O)N[C@H]1CC[C@@H](CCn2cc(Cc3ccccc3)nn2)O[C@H]1CO,31.4% (active)
17,Clc1ncn(CCOc2ccccc2)c1Cl,-0.177%
18,CCOC(=O)c1c(NC(=O)C(C)Sc2c[nH]c3ccccc23)sc2c1CCC2 (stereo not drawn),0.63%
19,C[C@H]1CN([C@@H](C)CO)C(=O)c2c(c3ccccc3n2C)-c2ccccc2CO[C@H]1CN(C)S(=O)(=O)c1ccc(C#N)cc1,3.54%
20,Cc1cc(N2C(=O)C(O)=C(C(=O)c3ccc(C)o3)C2c2ccc(OCc3ccccc3)cc2)no1 (stereo not drawn),19.4% (active)
21,C[C@@H]1CN([C@H](C)CO)C(=O)c2cc(NS(=O)(=O)c3ccc(F)cc3)ccc2O[C@H]1CN(C)Cc1ccncc1,-0.686%

row,SMILES,inhibition
1,Cc1ccccc1S(=O)(=O)N[C@@H]1CC[C@H](CCn2cc(-c3ccc(F)cc3)nn2)O[C@@H]1CO,-4.75%
2,Cc1nn(-c2ccccc2)c2c1c(C)c(CCC(=O)NCC1CCCO1)c(=O)n2C (stereo not drawn),39.7% (active)
3,COCOCCn1cc(CN2CCS(=O)(=O)N(Cc3ccc(-c4ccc(OC)cc4)cc3)C(CC(C)C)C2=O)nn1 (stereo not drawn),18.3% (active)
4,O=C(C[C@H]1CC[C@H]2[C@@H](COC[C@H](O)CN2Cc2nccs2)O1)NCc1ccc(Oc2ccccc2)cc1,-0.449%
5,CO[C@H]1CN(C)C(=O)c2ccc(NC(=O)Nc3c(C)noc3C)cc2OC[C@@H](C)NC[C@H]1C,-5.86%
6,COc1ccc(NC(=O)N(C)C[C@@H]2OCCCC[C@H](C)Oc3ccc(NC(=O)c4ccccc4)cc3C(=O)N([C@H](C)CO)C[C@H]2C)cc1,3.2%
7,COc1ccc(CN(C)C[C@@H]2OCCCC[C@@H](C)Oc3ccc(NC(=O)Nc4ccc(C(F)(F)F)cc4)cc3C(=O)N([C@H](C)CO)C[C@H]2C)cc1,6.39%
8,CCS(=O)(=O)N1CC(=O)N2[C@H](CO)[C@@H](c3ccc(C#CC4CCCC4)cc3)[C@@H]2C1,-0.752%
9,C[C@H]1CN([C@@H](C)CO)C(=O)c2cccc(NC(=O)Nc3ccccc3)c2O[C@H]1CN(C)S(=O)(=O)c1ccc(F)cc1,-1.45%
10,CN1c2ccc(C3=CCCCC3)cc2[C@@H]2[C@@H](CCN2S(=O)(=O)c2ccccc2F)[C@H]1CO,3.11%
11,CC(C)CC#Cc1ccc2c(c1)O[C@H](CN(C)C(=O)CC1CC1)[C@@H](C)CN([C@@H](C)CO)S2(=O)=O,31.5% (active)
12,COc1cccc(S(=O)(=O)N2CCC3(CC2)CN[C@H](CO)c2c3c3ccc(OC)cc3n2C)c1,1.64%
13,Cc1cccc(OC(=O)c2sc3ncn(C)c(=O)c3c2C)c1,6.38%
14,C[C@@H](NC(=O)C[C@H]1C=C[C@@H](NC(=O)CN2CCOCC2)[C@@H](CO)O1)c1ccccc1,0.512%
15,C[C@H](CO)N1C[C@H](C)[C@@H](CN(C)S(=O)(=O)c2ccc(F)cc2)OCCCC[C@H](C)Oc2ccc(NC(=O)CCCN(C)C)cc2C1=O,-2.49%
16,C[C@H]1CN([C@@H](C)CO)C(=O)Cc2cc(NS(=O)(=O)c3ccccc3)ccc2O[C@@H]1CN(C)Cc1ccc(C(=O)Nc2ccccc2N)cc1,-3.96%
17,C[C@@H](O)C#Cc1ccc2c(c1)O[C@@H](CN(C)Cc1cccnc1)[C@@H](C)CN([C@@H](C)CO)S2(=O)=O,-2.24%
18,C[C@H]1CN([C@@H](C)CO)C(=O)c2cc(C#CC3CCCC3)cnc2O[C@H]1CN(C)C(=O)c1ccncc1,5.96%
19,CCC(=O)N[C@H]1CC[C@H](CCn2cc(-c3cccc(OC)c3)nn2)O[C@H]1CO,-2.52%
20,Cc1nnc(SCC2=C(C(=O)O)N3C(=O)C(NC(=O)Cn4nc(C)c(Cl)c4C)C3SC2)s1 (stereo not drawn),-1.34%
21,COc1ccc(NC(=O)N(C)C[C@H]2OCc3ccccc3-c3ccccc3C(=O)N([C@H](C)CO)C[C@@H]2C)cc1,1.71%

row,SMILES,inhibition
1,C[C@H](CO)N1C[C@H](C)[C@@H](CN(C)S(=O)(=O)c2cccc(F)c2)Oc2cc(C#CCN(C)C)ccc2S1(=O)=O,0.005%
2,O=C(O)C(c1ccccc1)N1C(=O)/C(=C\c2ccc(-c3cccc(Cl)c3)o2)SC1=S (stereo not drawn),43.9% (active)
3,COc1ccccc1-c1nnc(NC(=O)c2cccc(N3C(=O)CCC3=O)c2)o1,1.38%
4,Cc1cccc(S(=O)(=O)N2C[C@@H]3[C@H](c4ccccc42)[C@@H](CO)N3C(=O)c2ccccc2)c1,2.62%
5,Cn1nnnc1SCC(=O)NNC(=O)c1ccc(Br)cc1,20.1% (active)
6,O=C(C[C@@H]1CC[C@@H]2[C@H](COC[C@H](O)CN2S(=O)(=O)c2ccccc2)O1)N[C@H]1CCN(Cc2ccccc2)C1,-3.32%
7,CC(C)NC(=O)Nc1ccc2c(c1)C(=O)N([C@H](C)CO)C[C@H](C)[C@@H](CN(C)Cc1ccc(C(F)(F)F)cc1)OCCCC[C@@H](C)O2,0.221% and 2.28%
8,O=C1NN(c2ccccc2)C(=O)/C1=C/c1ccc(-c2cccc(C(=O)O)c2)o1,8.67%
9,Cc1ccc(S(=O)(=O)Nc2ccc3c(c2)CC(=O)N([C@@H](C)CO)C[C@H](C)[C@H](CN(C)Cc2ccc(C(=O)Nc4ccccc4N)cc2)O3)cc1,3.56%
10,CO[C@@H]1CN(C)C(=O)c2cc(NC(=O)c3cnccn3)ccc2OC[C@@H](C)N(C(=O)C2CC2)C[C@@H]1C,2.16%
11,CN1CCN(C(=O)C[C@@H]2C=C[C@@H](NS(=O)(=O)c3cccc(F)c3)[C@@H](CO)O2)CC1,1.94%
12,C[C@@H]1CN([C@H](C)CO)S(=O)(=O)c2ccc(C#CCN(C)C)cc2O[C@H]1CN(C)C(=O)CC1CC1,2.43%
13,Cc1ccc(S(=O)(=O)N(C)C[C@@H]2Oc3ccc(N(C)C)cc3C(=O)N([C@@H](C)CO)C[C@H]2C)cc1,-7.63%
14,COc1ccc2c3c([nH]c2c1)[C@H](CO)N(Cc1nccs1)CC31CCN(Cc2ccncc2)CC1,1.68%
15,O=C(CN1CCOCC1)NCC[C@H]1CC[C@@H](NC(=O)Nc2ccc(Cl)cc2)[C@@H](CO)O1,2.34%
16,Cc1c(C(=O)NCCN2CCOCC2)sc2nc(-c3ccc(F)cc3)cn12,26.8% (active)
17,Nc1[nH]c(C(=O)c2ccccc2)c(-c2ccc(Cl)cc2Cl)c1C(=O)c1ccccc1,1.08%
18,O=S1(=O)CC(N2CCN(CCO)CC2)CN1Cc1cn(Cc2ccc(Cl)cc2)nn1 (stereo not drawn),32.8% (active)
19,COc1ccccc1-c1nnc(NC(=O)c2ccc3ncsc3c2)o1,20.5% (active)
20,O=C(C[C@H]1CC[C@H]2[C@@H](COC[C@@H](O)CN2Cc2nccs2)O1)NCc1ccccc1Cl,16.4% (active)
21,CN1c2ccc(-c3ccccc3F)cc2[C@H]2[C@H](CCN2C(=O)Cc2ccccn2)[C@H]1CO,2.91%
